# Screening results deposited in PubChem BioAssay by National Center for Advancing Translational Sciences (NCATS).
# This is a sample that favours compounds with a hit; in the whole collection about 11% have one here.
# ALDH1A1 inh: qHTS Assay for Inhibitors of Aldehyde Dehydrogenase 1 (ALDH1A1); Aldehyde dehydrogenase 1A1 (Homo sapiens), P00352; Purified ALDH1A1, NADH fluorescence, propionaldehyde substrate; Potency, µM (top dose mostly 75.3 µM), without a hit: top-dose activity, negative = inhibition, actives largely listed as inhibitors; 220,000 compounds, 7.3% hits; AID 1030, 2008;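 also: potency is read from the fitted curve at half-maximal effect; plate controls were no enzyme wells and a reference inhibitor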
# PNC inhibitor: High Content Assay for Compounds that inhibit the Assembly of the Perinucleolar Compartment. activity change (PNC), negative = inhibition, % at 10 µM. 140,000 compounds, 3.1% hits. PC3M PTB-GFP, PNC prevalence imaging, 16 h; hits give low values;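 active = readout at or below -70, meaning at least 70% loss of cells showing the perinucleolar compartment, a nuclear body marking cancer cells; inconclusive = readout between -30 and a set limit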;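 also: plate controls were DMSO wells for no effect and camptothecin positive control wells for full effect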
#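 Read-out is percentage of cells bearing a perinucleolar compartment, from automated 20x imaging of fixed, Hoechst-stained PC3M PTB-GFP cells. Cells were seeded 4 h, then exposed 16 h to compound (23 nl of library stock) in duplicate plates.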
# KDM4E inh: qHTS Assay for Inhibitors of Human Jumonji Domain Containing 2E (JMJD2E); Lysine-specific demethylase 4E (Homo sapiens), B2RXH2; JMJD2E catalytic domain, FDH-coupled NADH fluorescence (FDH is formaldehyde dehydrogenase); Potency, µM (top dose mostly 57.1 µM), for inactives: top-dose activity change, negative = inhibition, most hits filed as inhibitors; 230,000 compounds, 1.6% hits;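 also: potency is read from the fitted curve at half-maximal effect; 0% = wells with enzyme and -100% = buffer wells without enzyme; nearly all actives have a fitted effect of over 50% in size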
# Target sequence (B2RXH2 1-337 limits assumed): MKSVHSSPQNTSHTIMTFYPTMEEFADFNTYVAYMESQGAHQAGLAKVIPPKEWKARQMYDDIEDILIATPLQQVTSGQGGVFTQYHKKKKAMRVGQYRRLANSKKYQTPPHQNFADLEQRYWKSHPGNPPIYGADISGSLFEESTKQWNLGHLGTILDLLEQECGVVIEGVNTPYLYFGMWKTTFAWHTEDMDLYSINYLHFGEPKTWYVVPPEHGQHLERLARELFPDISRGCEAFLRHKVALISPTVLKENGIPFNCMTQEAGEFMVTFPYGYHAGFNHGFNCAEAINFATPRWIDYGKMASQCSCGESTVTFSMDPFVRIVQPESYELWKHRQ
# HPGD inh: qHTS Assay for Inhibitors of HPGD (15-Hydroxyprostaglandin Dehydrogenase); purified HPGD, NADH fluorescence kinetic, PGE2 substrate; Potency, µM, for inactives: at the top dose activity change, negative = inhibition, actives largely listed as inhibitors; 150,000 compounds, 4.3% hits; AID 894, 2007; also: potency is read from the fitted curve at half-maximal effect
# Target sequence (P15428 whole entry, looked up): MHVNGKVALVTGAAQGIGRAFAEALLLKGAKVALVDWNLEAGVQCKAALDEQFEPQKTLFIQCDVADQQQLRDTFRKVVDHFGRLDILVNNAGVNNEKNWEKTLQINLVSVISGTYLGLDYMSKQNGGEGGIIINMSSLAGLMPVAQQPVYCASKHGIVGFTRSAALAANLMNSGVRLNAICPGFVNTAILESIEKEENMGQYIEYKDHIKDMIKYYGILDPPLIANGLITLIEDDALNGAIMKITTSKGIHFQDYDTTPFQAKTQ
#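 NADH formation kinetics: reaction with 30 uM PGE2 and 1 mM NAD+ (final), 20 nM enzyme, Tris-HCl pH 8 with Tween 20, after 15 min compound preincubation at room temperature. Fluorescence change, last versus first of five reads.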
# Active calls of the source: *; ? = inconclusive; . = not tested or not shown; [ ] = another dose, or the depositor's remark. Unless noted, calls follow the shape of the dose curve; as a rule, active = well fitted inhibition curve with a large enough effect (not every such curve was filed as active); inconclusive = small, poorly fitted or top-dose-only effect, or another doubt; inactive = no such curve, though single readings can be large or run the other way. Unless noted, % is scaled to controls: 0 for no effect and ±100 for the full control effect.
SMILES,ALDH1A1 inh,PNC inhibitor,KDM4E inh,HPGD inh
O=C(N/N=C/c1sc(N2CCOCC2)nc1-c1ccccc1)c1ccccc1Cl,?,.,2.0%,.
Cc1cc(C)c2cc(C(=O)Nc3ccccc3)[nH]c2c1,.,.,-5.0%,.
CC(C)(C)NC(=O)c1ccc2c(c1)N(CC(=O)N1CCN(c3ccccc3F)CC1)C(=O)C(C)(C)O2,14.1µM*,24.0,5.9%,-6.3%
O=C(O)Cc1[nH]cnc1C(=O)O,10.5%[13.5 µM],.,.,-0.6%
Nc1cc(C(=O)O)ccc1N1CCCCC1,3.5%,-100.0*,?,-25.9%
Cn1c(C(=O)N2CCCCCC2)cc2c(=O)n(C)c3ccccc3c21,?,?,-3.8%,2.82µM*
O=C(Nc1ccccn1)C(=O)Nc1ccccn1,7.7%,.,7.1%,.
CO/N=C/C1CCN(c2ncc(C(F)(F)F)cc2Cl)C1=O (centres undefined),31.6µM*,.,2.1%,.
Cc1ccc(CCNC(=O)C2CCN(C(=O)c3sccc3-n3cccc3)CC2)cc1,1µM*,16.1,6.7%,-3.0%
Cc1cccc(-c2nnc(SCC(=O)C(C)(C)C)n2C)c1,11.2µM*,.,-20.3%,.
COc1cccc(N=Nc2c(=O)[nH]n3c(=O)c4c([nH]c23)CCC4)c1,-5.6%,31.3,5.6%,14.1µM*
c1cc(CNC23CC4CC(CC(C4)C2)C3)ccn1,7.9%,.,4.7%,.
O=C(Nc1ccccc1C(=O)O)c1ccc(Br)o1,3.98µM*,-16.6,3.2%,?
CCOC(=O)N1CCN(C(=O)C2CCN(Cc3cccc(OCc4ccccc4)c3)CC2)CC1,14.1µM*,54.3,?,-7.1%
CC1CCCCN1S(=O)(=O)c1ccc(N(C(=O)c2cnccn2)C(C(=O)NC2CCCC2)c2cccs2)cc1 (centres undefined),3.98µM*,?,-3.1%,-6.5%
CC1CC(=O)Nc2ccccc2N1S(=O)(=O)c1cccc(Cl)c1 (centres undefined),8.2%,?,4.9%,-3.3%
O=C(O)CCCNC(=O)OCc1ccccc1,8.2%,-23.8,-5.1%,-0.2%
O=C(O)CCCc1ccc2ccccc2c1,-5.4%[13.5 µM],.,.,-6.1%
COc1ccc(-n2nc(C(=O)Nc3nc4ccc(OC)cc4s3)c3ccccc3c2=O)c(OC)c1,20µM*,38.7,8.3%,-6.1%
COc1cc2c(cc1OC)C1C(=O)c3c(cc4c(c3O)C=CC(C)(C)O4)OC1CO2 (centres undefined),2.4%,.,-28.1%,-13.2%
CCN(C(=O)COC(=O)c1cncc(Br)c1)C1CCS(=O)(=O)C1 (centres undefined),2.2%,.,-4.4%,.
COc1ccc(N=C2S/C(=C\c3ccc(OC(C)C(=O)O)c(OC)c3)C(=O)N2CCc2c[nH]c3ccccc23)cc1 (centres undefined),14.1µM*,.,-7.6%,.
Cc1ccc(Cn2c(N3CCCCCC3)nc3c2c(=O)[nH]c(=O)n3C)cc1,1.58µM*,12.9,-1.4%,-15.1%
COc1ccccc1NC(=O)CSc1nc2ccccc2n1C(C)=O,-10.0%,7.3,2.1%,15.8µM*
CCCc1cc(N2CCCC(C(=O)NCc3ccc4c(c3)OCO4)C2)n2ncnc2n1 (centres undefined),-10.9%,?,-1.2%,-12.9%
SMILES,ALDH1A1 inh,PNC inhibitor,KDM4E inh,HPGD inh
O=C(CCn1c(=O)c2ccccc2n(CC(=O)NCCC2=CCCCC2)c1=O)NCc1ccco1,15.8µM*,?,-8.8%,-13.5%
C=CCN1C(=O)/C(=c2\sc3nc(=O)c(Cc4ccccc4Cl)nn3c2=O)c2ccccc21,3.55µM*,.,-7.1%,.
CCOC(=O)C1=C(C)NC(=O)NC1c1ccc2c(c1)OCCO2 (centres undefined),13.3%,-100.0*,-1.1%,-2.8%
CSc1cc(C)c(OCC(=O)Nc2ccc(NC(C)=O)cc2)c(C)c1,?,.,0.9%,.
COC(=O)[C@@H]1C[C@H]1[C@@H](NS(=O)(=O)c1ccc(-c2ccccc2)cc1)c1ccccc1,-4.7%,.,-0.7%,-6.5%
CCOc1ccc(NC(=O)N2CCC(c3nc4ccccc4[nH]3)CC2)cc1,1.8%,.,-6.5%,.
N#CC1=C(N)SC(N)=C(C#N)C1c1cccc(Oc2ccccc2)c1,10µM*,?,-5.0%,22.4µM*
CC(C)[C@H]1COC(c2cc(Cl)cc(Cl)c2)=N1,-6.9%[120 µM],.,.,-6.2%
COc1cccc(/C=C/C(=O)c2ccc(C)c([N+](=O)[O-])c2)c1,7.08µM*,32.8,1.2%,-22.4%
COc1ccc2c(C)cc(SCc3c(C)noc3C)nc2c1,?,-111.0*,?,?
O=C1CC(Sc2nnnn2C2CCCCC2)C(=O)N1c1ccccc1 (centres undefined),3.55µM*,-100.0*,8.4%,?
Cc1cc(Cc2cc(C)cc(C(C)(C)C)c2O)c(O)c(Cc2cc(C)cc(C(C)(C)C)c2O)c1,3.4%[13.5 µM],.,.,-3.7%
COc1ccc(N2C(=O)C3NN=C(C(=O)OCc4ccccc4)C3C2=O)cc1 (centres undefined),16.3%,.,12.3%,.
Cc1ccc(-c2cc(C(F)F)n3ncc(C(=O)N4CCCc5ccccc54)c3n2)cc1,-1.4%,-100.0*,0.2%,-15.1%
CCOc1cc(/C=N/NC(=O)COc2ccc(Cl)cc2)ccc1OS(=O)(=O)c1ccccc1,17.8%,5.1,1.7%,-27.2%
CC(C)Sc1nnc(NC(=O)c2ccco2)s1,14.1µM*,.,-1.6%,.
CCOC(=O)c1c(C)[nH]c(C(=O)COC(=O)CSC)c1C,-1.6%,-84.7*,0.3%,-6.5%
CCC[C@H](Sc1nc(N)nc2nc[nH]c12)C(=O)O,11.9%[13.5 µM],.,.,-12.7%
CC(C)CC(NS(=O)(=O)c1cccc(C(=O)O)c1)C(=O)O (centres undefined),7.2%,.,-1.4%,.
COC(=O)c1cc(NC(=O)c2ccc(Cn3cc(Cl)cn3)o2)cc(C(=O)OC)c1,-4.5%,19.1,-8.8%,1.26µM*
O=C(CN1C(=O)C2CCCN2c2ncc(Cl)cc21)NCc1ccc2c(c1)OCO2 (centres undefined),?,?,14.1µM*,-9.3%
Cn1c(=O)c2cc(S(=O)(=O)NC(C(=O)NC3CCCCC3)c3ccccc3)ccc2n(C)c1=O (centres undefined),-7.1%,-5.5,-0.3%,-9.7%
O=c1[nH][nH]c(C(F)(F)F)c1C=NCc1cccs1,9.2%,.,6.2%,.
O=C(CN1CCN(c2ccccc2O)CC1)Nc1ccc([N+](=O)[O-])cc1Br,?,.,-12.0%,.
C=CCN1C(=O)[C@]2(c3ccccc31)C1CCCC=C1C(C#N)=C(N)C2(C#N)C#N (some centres undefined),3.98µM*,-11.1,-3.4%,-9.8%
SMILES,ALDH1A1 inh,PNC inhibitor,KDM4E inh,HPGD inh
COc1ccccc1N=C1SC(C(=O)Nc2ccc(F)cc2)CC(=O)N1C (centres undefined),8.4%,-100.0*,8.4%,-6.4%
CCCN1CCN(C(=O)c2cn(CC(C)C)c(=O)c3cc(OC)c(OC)cc23)CC1,?,?,?,-4.1%
C=C(C)C(O)/C=C/C=C/c1ccccc1 (centres undefined),-13.4%[13.5 µM],.,.,.
O=C(/C=C/c1ccc(O)c(O)c1)c1ccc(S(=O)(=O)N2CCCCCC2)cc1,?,33.5,28.2µM*,?
CO[C@H]1COC(=O)[C@H](C)NC(=O)C/C=C\[C@@H](C)[C@@H](NS(=O)(=O)c2ccc(C)cc2)COC(=O)C/C=C\[C@@H]1C,5.9%[13.5 µM],.,.,.
O=C(CSc1ccc2ccccc2c1)NCc1cccs1,?,-21.7,4.6%,7.94µM*
CC1CCc2c(C(=O)NCc3ccccn3)csc2C1 (centres undefined),?,-6.4,-0.6%,?
COC(=O)C(C(=O)OC)C1O[C@@]23COCCC2(C)C3c2ccccc21 (some centres undefined),-4.6%[13.5 µM],.,.,.
CCC(OC(=O)c1ccco1)C(=O)NCc1ccc(C)cc1 (centres undefined),-2.8%,35.9,3.0%,28.2µM*
O=C(O)CC1(CC(=O)NCc2cc(F)cc3c2OCOC3)CCCCC1,10µM*,.,9.3%,.
